Publication PMC4336329 (PLoS ONE, 2015)
Hit rate of the full screen: of about 310,000 compounds, about 14,000 (4.5%) showed an effect of 50% or more. Effects have a minus sign here. The entries come from a sample that favours strong results as a whole.

biological target: human ether-à-go-go-related gene (hERG) potassium channel (human, UniProt Q12809); assay: primary screen, population patch clamp on CHO cells stably expressing hERG; higher = less effect of the substance
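Also: peak tail current of the secondary pulse compared with the same well before compound.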

human ether-à-go-go-related gene (hERG) potassium channel, sequence (Q12809 whole entry, looked up): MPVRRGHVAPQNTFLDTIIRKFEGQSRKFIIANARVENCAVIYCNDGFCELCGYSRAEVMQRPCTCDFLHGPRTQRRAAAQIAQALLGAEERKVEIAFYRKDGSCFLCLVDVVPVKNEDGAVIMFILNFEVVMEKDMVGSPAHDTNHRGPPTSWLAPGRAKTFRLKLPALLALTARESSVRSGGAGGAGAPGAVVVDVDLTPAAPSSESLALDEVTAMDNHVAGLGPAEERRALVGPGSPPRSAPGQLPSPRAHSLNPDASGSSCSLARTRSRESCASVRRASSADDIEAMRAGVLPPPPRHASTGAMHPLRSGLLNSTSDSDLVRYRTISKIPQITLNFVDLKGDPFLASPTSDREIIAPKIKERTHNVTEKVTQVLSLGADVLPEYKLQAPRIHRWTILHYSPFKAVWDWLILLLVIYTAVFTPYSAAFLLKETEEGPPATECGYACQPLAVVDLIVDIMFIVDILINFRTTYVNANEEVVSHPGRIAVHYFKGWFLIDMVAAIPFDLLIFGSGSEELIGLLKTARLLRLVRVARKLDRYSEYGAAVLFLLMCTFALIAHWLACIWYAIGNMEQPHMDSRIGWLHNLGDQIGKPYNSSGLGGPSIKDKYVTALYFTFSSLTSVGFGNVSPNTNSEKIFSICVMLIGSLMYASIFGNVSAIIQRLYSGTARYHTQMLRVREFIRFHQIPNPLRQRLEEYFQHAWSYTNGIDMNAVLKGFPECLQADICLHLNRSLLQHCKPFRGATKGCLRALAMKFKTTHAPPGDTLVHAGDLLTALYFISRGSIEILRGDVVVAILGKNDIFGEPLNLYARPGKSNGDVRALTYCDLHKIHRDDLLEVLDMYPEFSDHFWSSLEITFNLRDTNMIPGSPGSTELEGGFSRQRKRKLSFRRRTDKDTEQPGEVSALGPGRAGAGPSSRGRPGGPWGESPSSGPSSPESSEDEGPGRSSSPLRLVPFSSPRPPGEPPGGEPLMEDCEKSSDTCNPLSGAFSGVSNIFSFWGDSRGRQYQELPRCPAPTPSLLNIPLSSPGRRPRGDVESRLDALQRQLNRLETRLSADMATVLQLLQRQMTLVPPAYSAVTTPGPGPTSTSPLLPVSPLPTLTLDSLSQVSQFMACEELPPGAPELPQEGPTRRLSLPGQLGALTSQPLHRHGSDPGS

SMILES	hERG current change (%, negative = inhibition) at 10uM
CCOc1ccc2nc(C(=O)N3CCCC(C)C3)sc2c1 (stereo not shown)	-2.28%
Cc1cc(C)c2c(c1)/C(=N/NS(=O)(=O)c1ccccc1)CCC2	7.48%
O=C(O)c1ccc(N/N=C/c2ccc(-c3ccc(Cl)cc3Cl)o2)cc1	10.7%
CCCCCCCCCC[n+]1cccc(C(=O)N(CC)CC)c1.[Br-]	-0.215%
O=S(=O)(NCCOc1ccccc1Cl)c1ccc2oc3ccccc3c2c1	3.52%
O=C(N/N=C/c1cccnc1)c1cc(-c2cccs2)nc2ccccc12	-20%
CN(c1ccccc1)S(=O)(=O)c1cccc(NC(=O)COC(=O)C2CCCCC2)c1	13.7%
O=C(NCC1CCCO1)c1ccc2c(=O)n(CC3CCCO3)c(=S)[nH]c2c1 (stereo not shown)	6.52%
CC1(C)C2CCC1(CS(=O)(=O)N1CCOCC1)C(=O)C2 (stereo not shown)	-1.75%
Nc1ccc(Cl)c[n+]1Cc1cccc2cccnc12.[Br-]	-46.1%
CC(=O)c1cc(CN2CCN(CCc3ccccc3)C(CCO)C2)cs1 (stereo not shown)	-54.4%
C[C@]12CCC3C(CC[C@H]4CC(O)CC[C@]34C)C1CC/C2=N/NC(=O)c1ccncc1 (stereo partly shown)	-10.8%
O=C(Cc1cccs1)Nc1ccc(S(=O)(=O)N2CCCCC2)cc1	5.37%
COc1ccccc1C(CNC(=O)c1ccc(NS(=O)(=O)c2ccc(F)c(C)c2)cc1)N(C)C (stereo not shown)	-24.4%
O=c1[nH][nH]c(-c2ccccc2)c1C=Nc1ccc(Cl)cc1	-23%
Nc1nnc(SCC(=O)NCCOc2ccccc2)s1	4.23%
C=CCn1c(SCc2cccnc2)nnc1-c1ccncc1	-1.49%
CC1CCCN(CC(=O)Nc2ccc(S(=O)(=O)N3CCCC3)cc2)C1 (stereo not shown)	1.82%
COc1cccc(CN2CCN(C3CCOCC3)CC2CCO)c1 (stereo not shown)	0.171%
CCOC(=O)N1CCN(C(=O)/C=C/c2ccc([N+](=O)[O-])cc2)CC1	-70.6%
COc1ccc(CN2CCC(Oc3ccc(C(=O)N4CCCCC4)cc3)CC2)cc1C	-45.7%

SMILES	hERG current change (%, negative = inhibition) at 10uM
CC(C)CN=CC1=C(O)c2ccccc2C1=O	-71.4%
CCOC(=O)C1CCCN(C(=O)c2ccc3c(c2)NC(=O)C(N2CCOCC2)S3)C1 (stereo not shown)	19.7%
CCOc1ccc(CN2CCN(Cc3cccn3-c3ncccn3)CC2CCO)cc1 (stereo not shown)	-78.3%
COc1ccc(-c2c3c(=O)n(C)c(=O)n(C)c3cn2Cc2cccnc2)cc1	4.55%
O=C(CCCN1C(=O)C(c2ccccc2)Oc2cccnc21)Nc1cccc(F)c1 (stereo not shown)	-50.2%
Cc1cccc(-n2ccnc2CN2CCN(C3CCCC3)C(CCO)C2)c1 (stereo not shown)	-59.1%
COc1ccc(Cl)cc1NC(=O)C(C)N1CCN(c2ccccn2)CC1 (stereo not shown)	-18.3%
CCc1cc(=O)oc2cc(OCC(=O)N3C[C@H]4C[C@@H](C3)c3cccc(=O)n3C4)c(Cl)cc12	-3.61%
NC(=O)c1ccc(NC(=O)CNC(=O)c2sc3ccccc3c2Cl)cc1	0.282%
O=S(=O)(Nc1ccc(OC(F)F)cc1)c1ccc(-c2ccon2)s1	-15.3%
CNC(=O)COc1ccc2oc3c(c2c1)CCCC3	9.14%
CCOC(=O)C1CCCN(C(=O)c2sc3nc(-c4ccccc4)cn3c2C)C1 (stereo not shown)	-59.8%
CCn1c(=O)n(CC)c2cc(NS(=O)(=O)c3ccccc3)ccc21	-68.7%
Cc1ccc(S(=O)(=O)Nc2cc(C)on2)cc1	15.4%
Cn1c(=O)c(=O)n(C)c2cc(S(=O)(=O)N3CC(=O)N(CCc4ccccc4)C(=O)C3)ccc21	19.4%
COc1cccc(C(=O)Nc2ccc(-n3nncc3C(C)(C)C)cc2)c1	-60.5%
COc1ccc(C(=O)OCCc2sc[n+](CC(=O)c3ccccc3)c2C)cc1.[Br-]	-48.9%
Cc1cccc(Nc2ccc(NCc3ccccc3)nn2)c1	-51.8%
c1ccc(-c2oc3ncnc(NCCN4CCOCC4)c3c2-c2ccccc2)cc1	-21.3%
COc1ccc(NC(=O)CCN2CCCC(C)C2)cc1 (stereo not shown)	-23.2%
COc1ccc(C[C@H]2CN3C(=NC[C@H]3Cc3ccccc3)N2CCNC(=O)c2ccc(C)c(Br)c2)cc1	-69%

SMILES	hERG current change (%, negative = inhibition) at 10uM
Nc1scn[n+]1Cc1cccc2cccnc12.[Br-]	-11.1%
COc1ccc2cc3cc(C(=O)NCCCN4CCOCC4)oc3nc2c1	-5.55%
O=S(=O)(c1ccccc1)N(CC(O)CN1CCCC1)c1ccccc1 (stereo not shown)	-19%
CCN(CC)C(=O)c1ccc2c(c1)C1C(Cl)C(Sc3ccccc3[N+](=O)[O-])CC1C(C(=O)O)N2 (stereo not shown)	-59.3%
O=C1OC(c2ccccc2)=C/C1=C/N1CCOCC1	2.28%
Cc1ccc(S(=O)(=O)Nc2ccc(-n3c(C)nc4ccccc4c3=O)cc2)cc1	-49.4%
CN(C)c1ccc(Nc2cc(Cl)ncn2)cc1	1.65%
Cc1cc(C)c(C)c(OCCCCN2CCCCC2)c1	-52.5%
C/C(=N\NC(=O)CN1CCN(S(=O)(=O)c2ccc(C)cc2)CC1)c1cccnc1	-46.9%
Cc1cc(C(=O)N2CCC(CO)(Cc3cccc(C(F)(F)F)c3)CC2)n[nH]1	-49.4%
CN(C)S(=O)(=O)c1cccc(-c2nn(-c3ccccc3)cc2/C=C2\SC(=S)NC2=O)c1	20.1%
Cc1nn(-c2ccc(F)cc2)c(C)c1CN1CCN(Cc2ccccc2)C(CCO)C1 (stereo not shown)	-44.2%
CCOCCCNC(=O)c1ccc2nc(-c3ccc(OC)c(OC)c3)c(-c3ccc(OC)c(OC)c3)nc2c1	6.99%
CC(=O)Nc1ccc(S(=O)(=O)N2CCCC(C(=O)O)C2)cc1 (stereo not shown)	-3.16%
O=C(Nc1ccc(C(=O)O)cc1)/C(=C\c1ccc([N+](=O)[O-])cc1)NC(=O)c1ccc(Br)cc1	7.58%
COc1cccc(-n2nnnc2SCC(=O)NCc2ccco2)c1	-2.06%
CCOC(=O)C1CCN(C(=O)COc2ccc(Br)cc2C)CC1	-19.3%
COC(=O)C1=NN(c2ccc(C)cc2)C2(S1)SC(C(C)=O)=C(C)N2c1ccccc1 (stereo not shown)	-10%
O=C(COC(=O)c1cc(-c2ccco2)nc2ccccc12)NCc1ccccc1	-11.3%
